Bioassay records as filed in PubChem.
The list is not random: actives were taken first. Their share in the collection is about 3.4%.
GPR151 activ: activators of human GPR151, primary screen, cell-based, PathHunter beta-arrestin, luminescence; PathHunter beta-arrestin GPR151 cells; activation, % at 11.2 µM; 650,000 tested, 1% active; in the data active means activation above about 4.9%;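 further: 0% = median of compound wells and 100% = cells with positive control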
MITF inh: MITF inhibitors, primary screen, biochemical, AlphaScreen, human | AlphaScreen MITF homodimerization, bead proximity signal | inhibition, % at 2.6 µM | 650,000 tested, 0.91% active | Microphthalmia-associated transcription factor (Homo sapiens), O75030; in the data active means inhibition above about 50%;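 further: 0% = vehicle wells with protein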
FBW7 act: FBW7 E3 ligase activators, primary screen, biochemical, AlphaScreen, human; F-box/WD repeat-containing protein 7 (Homo sapiens), Q969H0; AlphaScreen FBW7–phospho-cyclin E peptide binding, activator screen; normalized activity (activation), % at 26.1 µM; 650,000 tested, 0.13% active; AID 1259310, 2017; in the data active means normalized activity above about 1.9%;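 further: purified mutant Fbw7 with reduced substrate affinity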
Target sequence (Q969H0 whole entry, looked up): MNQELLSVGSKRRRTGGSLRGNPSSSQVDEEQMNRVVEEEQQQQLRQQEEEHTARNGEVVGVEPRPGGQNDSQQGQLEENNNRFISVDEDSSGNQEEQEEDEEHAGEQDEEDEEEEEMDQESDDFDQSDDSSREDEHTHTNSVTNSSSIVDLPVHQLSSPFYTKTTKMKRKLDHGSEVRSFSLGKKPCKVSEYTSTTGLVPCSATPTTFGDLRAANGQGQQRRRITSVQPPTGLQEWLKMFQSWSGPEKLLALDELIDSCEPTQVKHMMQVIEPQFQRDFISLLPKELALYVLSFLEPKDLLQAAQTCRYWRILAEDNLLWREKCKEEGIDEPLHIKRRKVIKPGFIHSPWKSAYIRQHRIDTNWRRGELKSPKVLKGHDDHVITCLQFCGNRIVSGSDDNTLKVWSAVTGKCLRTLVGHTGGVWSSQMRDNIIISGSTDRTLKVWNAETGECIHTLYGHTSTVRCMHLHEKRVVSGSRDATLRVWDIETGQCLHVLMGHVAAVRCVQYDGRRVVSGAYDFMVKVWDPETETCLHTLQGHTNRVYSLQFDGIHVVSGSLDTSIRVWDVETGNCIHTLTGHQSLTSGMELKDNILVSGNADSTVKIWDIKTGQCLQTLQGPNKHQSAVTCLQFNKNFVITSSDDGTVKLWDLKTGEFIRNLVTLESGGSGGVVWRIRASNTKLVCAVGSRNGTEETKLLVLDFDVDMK
TEAD-YAP inh: TEAD-YAP interaction inhibition, primary screen, TEAD-YAP interaction inhibitor project, luminescence, HEK-TIYL cells; 640,000 tested, 1.4% active; inhibition, % at 9.12 µM; TEAD-Gal4/YAP UAS-luciferase luminescence; in the data active means inhibition above about 32%;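 further: 0% = median of test compound wells and 100% = reference inhibitor wells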
Active calls of the source: *.

SMILES	GPR151 activ	MITF inh	FBW7 act	TEAD-YAP inh
Fc1cccc(/C=N/Nc2ncnc3nc[nH]c23)c1	-7.1	8.8	-0.1	9.2
Oc1c(C(c2ccc(Br)cc2)N2CCOCC2)ccc2cccnc12 (stereo unspecified)	0.4	8.8	-0.3	72.9*
CCOc1ccc2nc(NC(=O)C(C)(C)C)sc2c1	-0.3	8.0	0.0	63.1*
Cc1cc(C(=O)NCCc2ccc(S(N)(=O)=O)cc2)cs1	1.1	-5.3	0.0	-5.6
Fc1ccccc1OC1CCN(Cc2nc(-c3ccccn3)no2)CC1	0.9	1.5	0.1	-15.2
Cc1ncn(-c2ccc(Nc3ncc(C)c(Nc4ccccc4C(N)=O)n3)cc2)n1	-0.4	7.1	1.2	87.5*
O=C(CC(O)(C(F)(F)F)C(F)(F)F)Nc1cccc(C(F)(F)F)c1	1.5	56.2*	1.4	83.9*
CCN(CC)Cc1cc(Cl)c2cccnc2c1O	0.5	55.4*	-1.2	73.6*
COc1cccc(N=C2NC(=O)/C(=C/c3ccc(OC)c(OC)c3)S2)c1	-0.8	-5.7	-0.1	47.6*
CCC(=O)NC(c1ccc(Cl)cc1)c1ccc2cccnc2c1O (stereo unspecified)	-0.3	31.9	-1.4	95.0*
Cc1ccnc(NC(=O)c2cc3ccccc3o2)c1	-8.3	3.5	0.5	55.8*
Oc1ccc2ccccc2c1/C=N/n1c(-c2ccncc2)n[nH]c1=S	-1.8	17.9	0.3	5.9
COc1ccc(/C(C)=N/Nc2ccc(C(=O)O)cc2)c(OC)c1	-0.6	6.6	-0.1	48.0*
Cc1nc2c(-c3ccc(Cl)cc3)cnn2c(N)c1-c1ccccc1	-2.1	13.5	0.5	89.0*
O=C(O)CCCCCN1C(=O)CSC1=S	-1.0	-13.2	0.0	32.5*
CCOc1cc(CN2CCN(S(=O)(=O)CC)CC2)ccc1OC	0.1	34.8	0.0	3.0
O=C(/C=C/c1cccc(Cl)c1)OCCN(C1=NS(=O)(=O)c2ccccc21)c1ccccc1	1.4	15.5	0.2	6.9
O=C(CC1(O)C(=O)Nc2ccc(I)cc21)c1ccc(Cl)cc1 (stereo unspecified)	-1.3	-0.2	0.1	9.2
CC1=C(C(=O)OC2CCCCCCC2)C(c2ccc([N+](=O)[O-])cc2)NC(=O)N1C (stereo unspecified)	-0.2	-6.0	-0.2	-10.3
CCCCOc1ccc(C(=O)Nc2ccc3c4c(cccc24)C(=O)N3CC)cc1	0.7	3.5	0.1	9.2
Cc1cc(NCCc2ccc(S(N)(=O)=O)cc2)n2nc(-c3ccc(F)cc3)cc2n1	0.2	4.8	0.1	-6.6
O=C(Nc1nnc(C23CC4CC(CC(C4)C2)C3)s1)c1ccccc1	-0.1	13.1	0.1	42.3*
Oc1ccc(CCNc2ncnc3nc(N4CCN(c5ccccn5)CC4)[nH]c23)cc1	-0.3	10.1	0.0	39.2*
COc1cccc(NC(=O)CN(C)CC(=O)Nc2ccc(-c3ccccc3)cc2)c1	0.7	-1.1	-0.4	-7.0
COC1C(O)CC(OC2CC(Oc3cc4cc5c(c(O)c4c(O)c3C)C(=O)[C@@H](OC3CC(OC4CC(OC6CC(C)(O)C(C)C(C)O6)C(O)C(C)O4)C(O)C(C)O3)[C@H]([C@H](OC)C(=O)[C@@H](O)[C@@H](C)O)C5)OC(C)C2OC(C)=O)OC1C (stereo partly specified)	-1.5	2.7	-0.4	95.7*
SMILES	GPR151 activ	MITF inh	FBW7 act	TEAD-YAP inh
C(=N\NC1=NCCCCC1)/c1cn(-c2ccccc2)nc1-c1cccnc1	-1.5	5.2	-0.1	-4.0
O=[N+]([O-])c1ccccc1S(=O)(=O)N1CCN(Cc2ccccc2)CC1	-1.0	1.1	-0.2	-11.1
N#Cc1c(C(F)(F)F)cc(-c2cccs2)nc1SCC1CCCCC1=O (stereo unspecified)	0.3	-7.6	0.0	2.4
COC(=O)C1=C(C(=O)OC)SC(=C2C(=S)C(C)(C)N(C(=O)c3ccccc3)c3ccc(OC(=O)c4ccccc4)cc32)S1	0.8	4.4	-0.3	12.2
CCOC(=O)c1[nH]c2ccc(C)cc2c1N=CN(C)C	2.1	-3.5	0.0	-20.8
CCn1c2ccccc2c2cc(CN3CCN(Cc4ccc(OC)c(OC)c4OC)CC3)ccc21	-1.2	42.3	-0.2	-3.3
CC(NCCN(C)C)C(=O)NCc1ccco1 (stereo unspecified)	0.8	-1.4	0.3	-1.9
Cc1cc(C)nc(N2CCC(C(=O)NCC3CCCO3)CC2)n1 (stereo unspecified)	1.4	-11.3	0.1	0.7
CC(=O)NC/C(C)=N\NC(=O)c1ccccc1Cl	-0.2	0.9	0.0	3.5
CCN1CCN(c2cc(Nc3ccc(OC)cc3)c3c4c(onc24)-c2ccccc2C3=O)CC1	-0.5	14.4	-0.9	15.6
Cc1ccc(COc2ccc(CO)cc2Cl)cc1	-1.5	6.8	0.4	33.2*
CNC(=O)c1cc2c(=O)n3cccc(C)c3nc2n(C)c1=N	-1.7	17.9	0.8	13.3
O=c1c2c3c(sc2nc(SCCc2ccccc2)n1Cc1ccccc1)CCCC3	0.6	6.1	-0.1	5.6
Cc1cccc(C(=O)Nc2c(C(=O)N3CCN(C)CC3)cnn2-c2ccccc2)c1	-0.7	14.0	2.3*	11.2
Cc1ccc(O)c(N/C=C/C(=O)c2cccs2)c1	-0.9	1.6	0.7	54.3*
CCCOc1ccc(C2NC(=O)NC(C)=C2C(=O)OC2CCCCCC2)cc1 (stereo unspecified)	0.6	-13.3	0.0	1.8
CC(C)(c1ccccc1)c1ccc(OCC(=O)NC2CCCC2)cc1	0.5	11.8	1.9*	-4.3
N#CC1=C(N)Oc2c(sc3ccccc23)C1c1cccc([N+](=O)[O-])c1 (stereo unspecified)	1.3	6.3	-0.1	53.1*
Cn1nc(CC(=O)Nc2cccc(F)c2)c2ccccc2c1=O	-2.0	17.6	0.1	34.2*
CCCC1CCC(C2CCC(OC(=O)c3cncc(Br)c3)CC2)CC1 (stereo unspecified)	0.5	-2.8	-0.1	-5.8
O=C(NCc1ccccc1)C1C2C=CC3(CN(Cc4ccccc4)C(=O)C13)O2 (stereo unspecified)	-1.4	-1.4	-0.3	6.3
COc1ccc(Cc2noc(-c3ccc(OC)c(OC)c3)n2)cc1OC	-0.8	4.1	0.0	1.6
O=C(/C=C/Nc1cccc(Br)c1)c1cccs1	-0.8	-9.8	-0.1	-55.4
COc1ccc(F)cc1S(=O)(=O)N1CCN(CC(=O)c2ccco2)CC1	-0.9	48.2	0.0	-11.4
O=C(Nc1ccc(S(=O)(=O)N2CCCCC2c2cccnc2)cc1)c1ccc([N+](=O)[O-])cc1 (stereo unspecified)	0.4	9.8	-0.2	36.4*
SMILES	GPR151 activ	MITF inh	FBW7 act	TEAD-YAP inh
CCc1cccc2c(/C=N/NC(=O)c3n[nH]c(=O)c4ccccc34)c[nH]c12	-1.1	8.0	0.0	47.2*
NC(=O)CSc1nnnn1-c1ccccc1F	-1.7	3.9	2.4*	11.7
Cc1cccc(Cc2cnc(NC(=O)CCc3ccc(C)o3)s2)c1	0.2	14.4	0.3	32.2*
CC1CCN(c2nc3c(c(=O)[nH]2)CCN(C(=O)c2n[nH]c4c2CCC4)C3)CC1	0.1	1.6	-0.1	-8.4
Cc1ccccc1-c1ccc(N2CCN(S(C)(=O)=O)CC2)nn1	-9.3	-10.1	-0.2	44.8*
O=C(NC1CCN(C(=O)Nc2cccc(Cl)c2)CC1)C1CCCCC1	-0.8	-9.7	-0.1	-5.8
